Laboratory results reported in PubChem BioAssay (NCI).
Compounds without any hit were thinned out: in the full panel of roughly 83,000, 20% have a hit.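 96-well plates, one dose, 48 hours. Percent growth reported; active if below 10.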 The source made the active and inactive calls.

How the values were obtained:
Assay in all cases: NCI-60 one-dose screen, 48 h (100 = growth as untreated, 0 = no growth, -100 = all killed)
[1] = system: DU-145 prostate; details: 10 µM unless noted
[2] = system: K-562 leukemia; details: 10 µM unless noted
[3] = system: MALME-3M melanoma; details: 10 µM unless noted
[4] = system: MDA-MB-231 breast; details: 10 µM unless noted
[5] = system: RXF 393 renal; details: 10 µM unless noted
[6] = system: SF-268 CNS; details: 10 µM unless noted
[7] = system: SF-295 CNS; details: 10 µM unless noted
[8] = system: SF-539 CNS; details: 10 µM unless noted
[9] = system: M14 melanoma; details: 10 µM unless noted
[10] = system: HCT-15 colon; details: 10 µM unless noted
[11] = system: HT29 colon; details: 10 µM unless noted
[12] = system: SNB-75 CNS; details: 10 µM unless noted
[13] = system: SNB-19 CNS; details: 10 µM unless noted
[14] = system: U251 CNS; details: 10 µM unless noted
[15] = system: PC-3 prostate; details: 10 µM unless noted
[16] = system: SK-MEL-5 melanoma; details: 10 µM unless noted
[17] = system: UACC-62 melanoma; details: 10 µM unless noted
[18] = system: LOX IMVI melanoma; details: 10 µM unless noted
[19] = system: SK-MEL-28 melanoma; details: 10 µM unless noted
[20] = system: UACC-257 melanoma; details: 10 µM

Measured: growth

Cc1cc(O)c(=O)cc2c1C[C@H]1CC(C)(C)/C=C/C[C@]3(C)Oc4cc(=O)c(O)cc(C)c4C[C@H]3C[C@H](O)[C@@]1(C)O2
active: [2] -42.7% | [3] -8.22% | [5] 5.24% | [7] 4.92% | [8] 7.55% | [9] -25.9% | [11] 8.78% | [14] 3.83% | [15] 9.28% | [16] -46.5% | [17] -41% | [18] 6.81%
inactive: [1] 16.1% | [4] 17.4% | [6] 16.6% | [10] 18.5% | [12] 23.9% | [13] 11.2% | [19] 11.1%

Cc1cc(O)c2c(c1)C(=O)C(c1c(C)cc3c(c1O)C(=O)C=CC3=O)=CC2=O
active: [3] -15.2%
inactive: [1] 72.8% | [2] 15.4% | [4] 62.8% | [5] 20.2% | [6] 96.8% | [7] 107% | [8] 108% | [9] 93.1% | [10] 46.5% | [11] 65.3% | [12] 92.3% | [13] 99.9% | [14] 94% | [15] 82.9% | [16] 102% | [17] 61.5% | [18] 61.3% | [19] 71.2%

COC1=C(c2ccccc2)C(=O)C(OC)=C(c2ccccc2)C1=O
inactive: [1] 117% | [2] 77.2% | [3] 112% | [4] 94.5% | [5] 106% | [6] 106% | [7] 100% | [8] 102% | [9] 98.9% | [10] 97.6% | [11] 95% | [12] 56% | [13] 101% | [14] 91.6% | [15] 96.2% | [16] 103% | [17] 97.1% | [18] 95.2% | [19] 117%

O=C1C[C@@H](c2ccccc2)Oc2c(Cc3ccccc3O)c(O)c(Cc3cc(Cc4cc(Cc5ccccc5O)ccc4O)ccc3O)c(O)c21
inactive: [1] 102% | [2] 99.8% | [3] 95% | [4] 82.4% | [5] 94.7% | [6] 85.2% | [7] 102% | [8] 101% | [9] 88.6% | [10] 104% | [11] 128% | [12] 72.7% | [13] 99.7% | [14] 93.7% | [15] 89.1% | [16] 98.6% | [17] 72.7% | [18] 87.2% | [19] 114%

Cc1occc1-c1nc2s/c(=C\c3cn(-c4ccccc4)nc3-c3ccccc3)c(=O)n2n1
inactive: [1] 106% | [2] 106% | [3] 101% | [4] 97.8% | [6] 101% | [7] 101% | [8] 91.2% | [20] 96% | [9] 100% | [10] 99.2% | [11] 101% | [12] 84% | [13] 96.8% | [14] 97.1% | [15] 90.6% | [16] 92.4% | [17] 92.1% | [18] 103% | [19] 101%

Cc1ccc(C2CC(c3ccc(Nc4nc(NCCO)nc(Nc5ccc(Cl)cc5)n4)cc3)=Nc3c(N)nc(N)nc3N2)cc1 (configuration not stated)
inactive: [3] 95.6% | [7] 28.9% | [20] 113% | [12] 112% | [16] 67.5% | [17] 107% | [19] 110%
active: [1] -90.7% | [2] -53.5% | [4] -74.3% | [6] -46.7% | [8] -20.3% | [9] 2.15% | [10] -81.7% | [11] -90.8% | [13] -90.3% | [14] -96.8% | [15] -32.7% | [18] -93.9%

CS(=O)(=O)c1ccc(-c2nn(-c3ccccc3)cc2/C=C/C(=O)c2ccc(Br)cc2)cc1
inactive: [1] 100% | [2] 47.3% | [3] 71.3% | [4] 88.3% | [5] 93.7% | [6] 99.4% | [7] 104% | [8] 102% | [20] 96.3% | [10] 64% | [11] 97.8% | [12] 107% | [13] 85.6% | [14] 86.1% | [15] 89.1% | [17] 78.9% | [18] 67.5% | [19] 102%

CC[C@@](C)(NC(=O)C(C)(C)NC(=O)[C@@H](NC(=O)[C@@H]1CCCN1C(=O)C(C)(C)NC(=O)[C@H](CC(C)C)NC(=O)CNC(=O)C(C)(C)NC(=O)[C@@H](NC(=O)C(C)(C)NC(=O)[C@H](CCC(N)=O)NC(=O)[C@H](C)NC(=O)C(C)(C)NC(=O)[C@H](C)NC(=O)C(C)(C)NC(=O)[C@H](C)NC(=O)C(C)(C)NC(C)=O)C(C)C)C(C)C)C(=O)N[C@@H](CCC(N)=O)C(=O)N[C@@H](CCC(N)=O)C(=O)N[C@H](CO)CC1CCCCC1
inactive: [1] 35.1% [5 µM] | [2] 32.1% [5 µM] | [4] 32.7% [5 µM] | [5] 23.7% [5 µM] | [6] 32.6% [5 µM] | [7] 81.8% [5 µM] | [8] 18.8% [5 µM] | [9] 58.4% [5 µM] | [10] 101% [5 µM] | [11] 23% [5 µM] | [12] 13.4% [5 µM] | [13] 24.3% [5 µM] | [14] 29.2% [5 µM] | [15] 15.5% [5 µM] | [17] 31.1% [5 µM] | [19] 26.9% [5 µM]
active: [3] -18.4% [5 µM] | [16] -43.5% [5 µM] | [18] 0.772% [5 µM]

CC(C)C[C@H]1C(=O)O[C@H](C(C)C)C(=O)N(C)[C@@H](C(C)C)C(=O)O[C@H](C(C)C)C(=O)N(C)[C@@H](C(C)C)C(=O)O[C@H](C(C)C)C(=O)N1C
inactive: [1] 24.4% | [3] 18% | [5] 19.1% | [6] 20.4% | [8] 22.3% | [9] 18.5% | [10] 16.6% | [13] 22.4% | [14] 14.1% | [15] 14.5% | [19] 38.2%
active: [2] 8.19% | [4] 8.5% | [7] 5.53% | [11] 8.39% | [12] 7.5% | [16] -32% | [17] 9.49% | [18] 9.57%

CCC(C)[C@H]1OC(=O)[C@H](C(C)C)N(C)C(=O)[C@@H](C(C)C)OC(=O)[C@H](C(C)C)N(C)C(=O)[C@@H](C(C)CC)OC(=O)[C@H](C(C)C)N(C)C1=O (some centres not stated)
inactive: [1] 22% | [5] 17.2% | [6] 22.1% | [8] 13.8% | [9] 17.6% | [10] 11.4% | [13] 18.1% | [14] 12.5% | [15] 12.1% | [19] 32.2%
active: [2] 8.02% | [3] 7.55% | [4] 2.72% | [7] 6.32% | [11] 6.93% | [12] -2.11% | [16] -31.5% | [17] 6.11% | [18] 7.89%

CC[C@@](C)(NC(=O)C(C)(C)NC(=O)[C@@H](NC(=O)[C@@H]1CCCN1C(=O)C(C)(C)NC(=O)[C@H](CC(C)C)NC(=O)CNC(=O)C(C)(C)NC(=O)[C@@H](NC(=O)C(C)(C)NC(=O)[C@H](CCC(N)=O)NC(=O)[C@H](C)NC(=O)C(C)(C)NC(=O)[C@H](C)NC(=O)C(C)(C)NC(=O)[C@@H]1CCCN1C(=O)C(C)(C)NC(C)=O)C(C)C)C(C)C)C(=O)N[C@@H](CCC(N)=O)C(=O)N[C@@H](CCC(N)=O)C(=O)N[C@H](CO)Cc1ccccc1
inactive: [1] 30.9% [4.25 µM] | [2] 29.1% [4.25 µM] | [4] 32.4% [4.25 µM] | [5] 29.1% [4.25 µM] | [6] 31.6% [4.25 µM] | [7] 86.6% [4.25 µM] | [8] 28.7% [4.25 µM] | [9] 65.9% [4.25 µM] | [10] 98% [4.25 µM] | [11] 17.4% [4.25 µM] | [13] 21% [4.25 µM] | [14] 33.1% [4.25 µM] | [15] 16.2% [4.25 µM] | [17] 47.5% [4.25 µM] | [19] 27.5% [4.25 µM]
active: [3] -21.3% [4.25 µM] | [12] 3.47% [4.25 µM] | [16] -39.8% [4.25 µM] | [18] 4.55% [4.25 µM]

Cc1ccc(-c2cc(-c3ccc(N(C)C)cc3)n3c(n2)nc2ccccc23)cc1
active: [16] -37.6%
inactive: [1] 87.2% | [2] 29.2% | [3] 96.1% | [4] 66% | [6] 88.7% | [7] 55% | [8] 89.8% | [20] 65.8% | [9] 77.2% | [10] 56.6% | [11] 65.8% | [12] 94% | [13] 50.2% | [14] 56.7% | [15] 47.8% | [17] 35% | [18] 83.5% | [19] 52.9%
